Measurements published in PubChem BioAssay (Tox21).
Records with an inconclusive call do not appear. A call without a number means that no potency is given here. A number with no mark means an inactive call. Activity calls are given as the source filed them. Calls come from the whole dose curve; as a rule, active = well fitted cell-killing curve with a large enough effect in the repeat runs; inconclusive = weak or mixed curves, or effect the other way; inactive = flat fitted curve, though single readings scatter.

Assay: qHTS assay to identify small molecule antagonists of the estrogen receptor alpha (ER-alpha) signaling pathway using the BG1 cell line in the presence of 0.1 nM 17-beta-estradiol - cell viability counter screen (AID 1259241); note: nearly all actives have a fitted effect of over 40% in size
Conditions: VM7Luc4E2 (BG1) viability, CellTiter-Fluor protease, 22 h, 0.1 nM estradiol agonist added; series mostly up to 92.4 µM
Description: National Center for Advancing Translational Sciences [NCATS]
NIH Chemical Genomics Center [NCGC]
U.S. Environmental Protection Agency [EPA]
National Institutes of Environmental Health Sciences [NIEHS]
National Toxicology Program [NTP]
U.S. Food and Drug Administration [FDA]
Estrogen receptor (ER), a member of the nuclear hormone receptor plays an important role in development, metabolic homeostasis and reproduction. Two subtypes of ER, ER-alpha and ER-beta, have similar expression patterns with some uniqueness in both types. Endocrine disrupting chemicals (EDCs) and their interactions with steroid hormone receptors like ER causes disruption of normal endocrine function. Therefore, it is important to understand the effect of environmental chemicals in ER signaling pathway. For identifying ER antagonists, VM7Luc4E2 cell line was used to screen against Tox21 compound libraries.
VM7Luc4E2 cell line (provided by Denison MS, University of California) endogenously express full-length ER-alpha and is stably transfected with a plasmid containing four estrogen responsive elements (ERE) upstream of a luciferase reporter gene. The current screening for identification of ER-alpha inhibitors against Tox21 compound libraries used lower concentration (0.1 nM) of 17beta-Estradiol as a stimulator. The cytotoxicity of the Tox21 compound libraries against VM7Luc4E2 cell line was tested by measuring live-cell protease activity using CellTiter-Fluor assay in the same wells.
Tox21 Assay Protocol Summary:
VM7Luc4E2 cells were cultured in phenol red free assay medium containing 10% charcoal stripped FBS for 5 days prior to the assay. The cells were dispensed at 4,000 cells/well in 4 uL of assay medium into white wall/solid-bottom 1536-well plates (Corning Life Sciences, Corning, NY) using a Multidrop Combi (ThermoFisher Scientific, Waltham, MA) dispenser. After the assay plates were incubated at 37C and 5% CO2 for 24 hr, 23 nL of compounds dissolved in DMSO, positive controls or DMSO only was transferred to the assay plates by a Pintool station (Kalypsys, San Diego, CA). The transfer of compounds was followed by the addition of 1 uL of 0.1 nM (final concentration) agonist (17beta-Estradiol)/assay medium using a Flying Reagent Dispenser (FRD, Aurora Discovery, San Diego, CA). The plates were incubated at 37C and 5% CO2 for 22 hr. For cytotoxicity assay, 1 uL of CellTiter-Fluor reagent (Promega Corporation, Madison, WI) was added to each well using the FRD and after 30 min incubation at 37C and 5% CO2, The fluorescence intensity was measured using ViewLux plate reader (PerkinElmer, Shelton, CT).
Potency is the fitted concentration of half-maximal effect.

Which Potency does the source give for `CCOc1ccc(N=Nc2ccc(/C=C/c3ccc(N=Nc4ccc(OCC)cc4)cc3S(=O)(=O)O)c(S(=O)(=O)O)c2)cc1` here?
Its Potency is 24 µM (active).

With `C=CC1CC2C=CC1C2` (stereo not given) as the compound, how does the Potency read?
The Potency was “inactive”.

Which Potency does the source give for `CO[C@@H]1[C@H](OC(=O)/C=C/C=C/C=C/C=C/C(=O)O)CC[C@]2(CO2)[C@H]1[C@@]1(C)O[C@@H]1CC=C(C)C` here?
The Potency was “inactive”.

Which Potency does the source give for `CC(CC=O)c1ccccc1` (stereo not given) here?
The Potency was “inactive”.

With `C[C@H]1C[C@H]2[C@@H]3CCC4=CC(=O)C=C[C@]4(C)[C@@]3(Cl)[C@@H](O)C[C@]2(C)[C@@]1(O)C(=O)CO` as the compound, how does the Potency read?
Its Potency is “inactive”.

Which Potency does the source give for `CN(C)CCOC(c1ccccc1)c1ccc(Br)cc1` (stereo not given) here?
The Potency was “inactive”.

Which Potency does the source give for `CC(=O)NO` here?
Its Potency is “inactive”.

Which Potency does the source give for `COc1ccc(C)cc1[N+](=O)[O-]` here?
Its Potency is “inactive”.

For `Cc1cccc(Nc2ccccc2)c1`, which Potency is on record?
Its Potency is “inactive”.

With `CCCCCCCCCCCCCCCCOS(=O)(=O)O` as the compound, how does the Potency read?
The Potency was “inactive”.

For `NCC(=O)O`, which activity change, negative = cytotoxicity is on record?
The activity change, negative = cytotoxicity was -1.87% [at 19 µM].

For `O=C(O)C(S)C(S)C(=O)O` (stereo not given), which Potency is on record?
Its Potency is “inactive”.

With `CCOC(=O)C(F)(F)F` as the compound, how does the Potency read?
Its Potency is “inactive”.

For `COC(C)(C)CCO`, which Potency is on record?
Its Potency is “inactive”.

For `Clc1ccc2c(c1)CCc1cccnc1C2=C1CCNCC1`, which Potency is on record?
The Potency was “inactive”.

For `COc1ccc(C(=O)Nc2nc3ccccc3c(NCc3ccccc3)c2C#N)cc1`, which Potency is on record?
Its Potency is “inactive”.

With `CNCCCCOc1ccccc1Cc1ccccc1` as the compound, how does the Potency read?
The Potency was “inactive”.

For `C=CC(=O)OCCOCCOC(=O)C=C`, which Potency is on record?
The Potency was 61.4 µM (active).

With `C=C1C(=C/C=C2\CCC[C@]3(C)[C@@H]([C@H](C)/C=C/[C@@H](O)C4CC4)CC[C@@H]23)C[C@@H](O)C[C@@H]1O` as the compound, how does the Potency read?
The Potency was “inactive”.

Which Potency does the source give for `O=C(CS)Nc1ccccc1` here?
The Potency was “inactive”.

For `O=S(c1cc(Cl)cc(Cl)c1O)c1cc(Cl)cc(Cl)c1O`, which Potency is on record?
Its Potency is “inactive”.

For `O=C1OC(CN2CCOCC2)CN1/N=C/c1ccc([N+](=O)[O-])o1` (stereo not given), which Potency is on record?
Its Potency is “inactive”.

Which Potency does the source give for `C=C1[C@H]2CC[C@@H]3[C@H]2C(C)(C)CCC[C@]13C` here?
Its Potency is “inactive”.

Which Potency does the source give for `CN(C)c1ccc(CCO)cc1` here?
The Potency was “inactive”.

Which Potency does the source give for `Cc1ccccc1S(=O)(=O)O` here?
The Potency was “inactive”.

Which Potency does the source give for `CCC(C)c1cc(C(C)(C)C)c(O)c(C(C)(C)C)c1` (stereo not given) here?
The Potency was “inactive”.

With `CCCCC(CC)COC(=O)CCCCCCCCC(=O)OCC(CC)CCCC` (stereo not given) as the compound, how does the Potency read?
Its Potency is “inactive”.

Which Potency does the source give for `C#CCN(C)CCCOc1ccc(Cl)cc1Cl` here?
Its Potency is “inactive”.

For `CN(C)c1ccc(/C=C/c2ccc([N+](=O)[O-])cc2)cc1`, which activity change, negative = cytotoxicity is on record?
Its activity change, negative = cytotoxicity is 7.98% [at 8.39 µM].

Which activity change, negative = cytotoxicity does the source give for `Cc1[nH]c(C)c(Cl)c(=O)c1Cl` here?
The activity change, negative = cytotoxicity was -5.47% [at 19 µM].

With `c1ccc(C(O[C@H]2CCCN(CCc3ccc4c(c3)OCO4)C2)c2ccccc2)cc1` as the compound, how does the Potency read?
Its Potency is “inactive”.

For `C[N+]1(C)CCC(OC(=O)C(O)(c2ccccc2)C2CCCC2)C1` (stereo not given), which Potency is on record?
Its Potency is “inactive”.

Which Potency does the source give for `CCOC(=O)C(O)c1ccccc1` (stereo not given) here?
The Potency was “inactive”.

For `Cc1c(N)cccc1[N+](=O)[O-]`, which Potency is on record?
Its Potency is “inactive”.

Which Potency does the source give for `CCCCNc1ccc(C(=O)OCCOCCOCCOCCOCCOCCOCCOCCOCCOC)cc1` here?
Its Potency is “inactive”.

For `CCCNCC(O)COc1ccccc1C(=O)CCc1ccccc1` (stereo not given), which Potency is on record?
The Potency was “inactive”.

Which Potency does the source give for `NS(=O)(=O)c1ccc(N2CCCCS2(=O)=O)cc1` here?
The Potency was “inactive”.

For `CN(C)CCN(Cc1ccc(Cl)cc1)c1ccccn1`, which Potency is on record?
The Potency was “inactive”.

Which Potency does the source give for `CC(=O)c1cccc([N+](=O)[O-])c1` here?
Its Potency is “inactive”.

With `CC1=CC[C@H](C(C)C)C=C1` as the compound, how does the Potency read?
Its Potency is “inactive”.
